Growth data for seven molecules are collected here from PubChem BioAssay (NCI).

Compounds without any hit were thinned out: in the full panel of roughly 83,000, 20% have a hit.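 The endpoint reported here, percent growth, reads 100 for growth as untreated, 0 for no net growth and -100 for all cells dead.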 Unmarked numbers belong to inactive results. The source made the active and inactive calls. The calls were made as follows: active = growth percent below 10; inactive = the rest.

What all share (test): NCI-60 one-dose screen, 48 h (100 = growth as untreated, 0 = no growth, -100 = all killed)
Conditions in all cases: 10 µM unless noted

Assay [1] deals with DU-145 prostate.
Assay [2] deals with K-562 leukemia.
The subject of assay [3] is MALME-3M melanoma.
Assay [4] concerns MDA-MB-231 breast.
Assay [5] concerns RXF 393 renal.
The test system of assay [6] is SF-268 CNS.
In assay [7] the test system is SF-295 CNS.
In assay [8] the test system is SF-539 CNS.
The subject of assay [9] is UACC-257 melanoma.
For assay [10], the system named is M14 melanoma.
In assay [11] the test system is HCT-15 colon.
For assay [12], the system named is HT29 colon.
The subject of assay [13] is SNB-75 CNS.
Assay [14] relates to SNB-19 CNS.
Assay [15] has as its system U251 CNS.
The test system of assay [16] is PC-3 prostate.
Assay [17] concerns SK-MEL-5 melanoma.
For assay [18], the system named is LOX IMVI melanoma.
Assay [19] concerns SK-MEL-28 melanoma.
The subject of assay [20] is UACC-62 melanoma.

Turning to `N#Cc1ccc(O)c(C2=NCC(c3ccccc3)O2)c1` (stereo not drawn), the growth in assay [1] was 53.7%; in assay [2] it was 23.4%; in assay [3] it was 56.6%; in assay [4] it was 46.4%; in assay [5] it was 73.1%; in assay [6], 47.2%. For the same molecule, the growth in assay [7] is 36.4%; in [8], 61.2%; in assay [9] it was 35.4%; in assay [10], 41.8%; in assay [11] it was 20.8%; in assay [12], 46.2%. The growth in assay [13] is 74.9%; in assay [14], 46%; in assay [15], 19.6%; in assay [16], 31.6%; in assay [17], 39.1%; in assay [18], 25.9%. Moreover, the growth in assay [19] was 86.4%.

For `Fc1cnccc1C1CC(c2ccc(N3CCNCC3)cc2)=NN1` (stereo not drawn), the growth was 107% in assay [1]; 77.9% in assay [2]; 93.4% in [3]; 84.6% in assay [4]; 105% in assay [5]; 107% in [6]. Further, the growth was 98% in assay [7]; 104% in assay [8]; 83.1% in assay [9]; 95.9% in assay [10]; 97.6% in assay [11]; 60.2% in assay [12]. Also, the growth in assay [13] is 101%; in [14], 97.5%; in assay [15], 95.1%; in assay [17], 85.8%; in [20], 81.9%; in assay [18], 94.3%. Besides, in assay [19], the growth was 116%.

Consider `CCCNc1nc2ccccc2c2c1S(=O)(=O)c1ccc(Cl)cc1C2=O`, for which the growth is 19.4% in assay [1]; 8.48% (active) in assay [2]; 21.9% in assay [3]; -0.717% (active) in assay [4]; 12% in assay [5]; 20.4% in assay [6]. Besides, the growth in assay [7] is 15.8%; in [8], 6.35% (active); in assay [9], 17.8%; in assay [10] it was 5.71% (active); in assay [11], 7.22% (active); in [12] it was 9.72% (active). For the same molecule, the growth in [13] was 15.6%; in assay [14], 24.4%; in assay [15], 1.6% (active); in assay [16], 25.1%; in assay [17] it was 2.77% (active); in [18], 4.45% (active). The growth in [19] was 32.8%.

On to `O=C1c2ccccc2-c2c1c1c(=O)[nH]c3ccccc3c1n2Cc1ccccc1`, for which the growth in assay [1] was 79%; in assay [2], 63.3%; in assay [3], 14%; in assay [4], 62%; in assay [5], 25.2%; in assay [6] it was 50.7%. Also, the growth in [7] is 60.3%; in assay [8], 55.7%; in assay [9], 74.9%; in [10], 84.2%; in assay [11], 84.5%; in assay [12], 75.6%. For the same molecule, the growth was 70.8% in [13]; 68.7% in assay [14]; 68.6% in assay [15]; 60.6% in assay [17]; 53.8% in [20]; 82.7% in assay [18]. In addition, the growth in [19] was 85.7%.

Regarding `Cc1csc(Nc2nc(-c3ccccn3)nc(C(Cl)(Cl)Cl)n2)n1`, the growth in assay [1] is 69.7%; in assay [2], 87.8%; in assay [3] it was 73.9%; in assay [4], 80.3%; in assay [5], 91.4%; in assay [6], 82.8%. Moreover, the growth is 91% in [7]; 94.2% in assay [8]; 78.8% in assay [9]; 83.7% in assay [10]; 57.2% in assay [11]; 68% in assay [12]. Moreover, the growth in assay [13] is 90.1%; in assay [14], 80.9%; in assay [15] it was 62.2%; in [16] it was 91.1%; in [17] it was 86.2%; in assay [18], 49.4%. The growth in assay [19] was 87.6%.

On to `COc1cc2ncnc(Nc3ccc(S(=O)(=O)Nc4cc(C)on4)cc3)c2cc1OCCCN1CCN(c2ccc(F)cc2)CC1`, for which the growth in assay [1] was 112%; in [2], 89.8%; in assay [3] it was 99.3%; in [4], 89.6%; in [5], 105%; in assay [6], 97.9%. The growth in assay [7] is 102%; in assay [8], 96.4%; in assay [9], 106%; in assay [10], 108%; in assay [11], 110%; in assay [12], 112%. Moreover, the growth was 85.4% in assay [13]; 97.3% in assay [14]; 93.6% in assay [15]; 101% in assay [16]; 103% in assay [17]; 89.8% in assay [18]. Moreover, the growth in assay [19] is 107%.

For the molecule `Cn1cc(-c2csc(-c3c[nH]c4ccc(Br)cc34)n2)c2ccnc(Cl)c21`, the growth is 42.9% in [1]; 17.6% in assay [2]; 112% in assay [3]; 54.8% in assay [4]; 51% in [5]; 86.7% in assay [6]. In addition, the growth in assay [7] was 62.1%; in assay [8], 67.6%; in [9], 17.4%; in assay [10], 43.2%; in assay [11], -0.791% (active); in assay [12], 20.8%. Also, the growth in assay [13] is 85.2%; in [14], 81.7%; in [15] it was 33.4%; in assay [16], 50.2%; in assay [17], 71.7%; in assay [18], 26.2%. The growth in assay [19] was 71.7%.
